# Data reported in PubChem BioAssay.
# Calls of active or inactive are those of the source.
# Legend:
# [1] = compound effects on differentiated 3T3-L1 adipocyte viability – cell-based, 3T3-L1 adipocytes, calcein-AM fluorescence, 48 h, basal, profiling panel (AID 1163); details: 3T3-L1 adipocytes viability, higher = more signal
# [2] = compound effects on hepatocellular carcinoma cell viability – HepG2, calcein-AM fluorescence, 48 h, basal, profiling panel (AID 1164); details: higher = more signal
# [3] = compound effects on multiple myeloma cell viability – MM1S, calcein-AM fluorescence, 48 h, basal, profiling panel (AID 1165); details: higher = more signal;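 also: viability of MM1S multiple myeloma cells under basal unstimulated conditions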
# [4] = calcein-AM signal in unstimulated myeloma cells – cell-based, calcein-AM fluorescence, 48 h, PK04 Diversity Set, profiling panel (AID 1166); details: RPMI8226 myeloma viability, higher = more signal;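 also: cells grown under basal conditions without added stimulus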
# [5] = JC-1 mitochondrial signal, unstimulated HepG2 cells – cell-based, JC-1 fluorescence, 24 h, 100 nL compound, profiling panel (AID 1167); details: HepG2 mitochondrial potential, higher = more signal
# [6] = JC-1 mitochondrial signal, unstimulated adipocytes – cell-based, JC-1 fluorescence, 3T3-L1 adipocytes, 24 h, 100 nL compound, profiling panel (AID 1168); details: JC-1 mitochondrial fluorescence, higher = more signal, called active from +8 up or from −8 down
# [7] = JC-1 mitochondrial signal, unstimulated myeloma cells – cell-based, JC-1 fluorescence, RPMI8226, 24 h, 100 nL compound, profiling panel (AID 1169); details: JC-1 mitochondrial potential fluorescence, higher = more signal
# [8] = JC-1 mitochondrial signal, unstimulated MM1S myeloma – cell-based, JC-1 fluorescence, 24 h, 100 nL compound, profiling panel (AID 1170); details: MM1S mitochondrial potential, higher = more signal
# [9] = resazurin metabolic signal in A549 cells – cell-based, resazurin fluorescence, 24 h, PK04 Diversity Set, profiling panel (AID 1171); details: A549 viability, higher = more signal, called active from +8 up or from −8 down
# [10] = resazurin metabolic signal in HepG2 cells – cell-based, resazurin fluorescence, 24 h, PK04 Diversity Set, profiling panel (AID 1172); details: HepG2 viability, higher = more signal
# [11] = budding yeast growth changes without added modifier – OD600, strain BY4716, 24 h, basal condition, primary screen (AID 1173); details: S. cerevisiae BY4716 growth, OD600, 24 h; higher = more signal, called active from +8 up or from −8 down
# [12] = viability profiling in MM1S myeloma cells – cell-based, resazurin fluorescence, basal, 24 h, PK04 Diversity Set, profiling panel (AID 1174); details: higher = more signal, called active from +8 up or from −8 down
# [13] = molecular target: Dihydroorotate dehydrogenase (quinone), mitochondrial (Plasmodium falciparum (isolate 3D7)) (UniProt Q08210); test: inhibition of P. falciparum DHODH – biochemical, C-terminal His tag, absorbance 600 nm, primary screen (AID 1175); details: PfDHODH enzyme, DCIP absorbance 600 nm; higher = more signal, called active from +8 up or from −8 down;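 also: recombinant parasite enzyme with a five histidine tag at its C terminus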
# Sequence of Dihydroorotate dehydrogenase (quinone), mitochondrial (Plasmodium falciparum (isolate 3D7)) (Q08210 whole entry, looked up): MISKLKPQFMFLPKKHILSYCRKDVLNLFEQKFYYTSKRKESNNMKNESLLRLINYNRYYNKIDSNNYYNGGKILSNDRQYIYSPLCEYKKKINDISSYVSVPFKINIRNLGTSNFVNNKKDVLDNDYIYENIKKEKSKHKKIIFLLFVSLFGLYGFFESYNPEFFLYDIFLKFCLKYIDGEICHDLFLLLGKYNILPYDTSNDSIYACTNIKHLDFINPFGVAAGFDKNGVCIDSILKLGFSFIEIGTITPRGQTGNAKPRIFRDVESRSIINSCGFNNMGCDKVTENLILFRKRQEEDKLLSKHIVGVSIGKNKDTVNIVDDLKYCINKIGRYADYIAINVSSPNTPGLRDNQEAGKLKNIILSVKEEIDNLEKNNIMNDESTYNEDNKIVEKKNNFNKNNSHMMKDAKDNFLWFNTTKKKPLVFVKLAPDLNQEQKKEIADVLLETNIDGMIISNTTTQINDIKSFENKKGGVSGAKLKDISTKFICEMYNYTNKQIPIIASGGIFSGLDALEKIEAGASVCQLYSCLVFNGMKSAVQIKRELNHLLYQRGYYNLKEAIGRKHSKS
# [14] = growth modulation of vineyard yeast isolate – strain RM11-1a, OD600, basal, 24 h, primary screen (AID 1177);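 also: cultures grown under basal conditions with no added stressor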; details: S. cerevisiae RM11-1a growth, OD600, 24 h; higher = more signal, called active from +8 up or from −8 down
# [15] = growth of efflux-deficient E. coli DRC39 – strain DRC39, OD650, 24 h, E. coli filamentation inducers, primary screen (AID 1178);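 also: growth measured as culture turbidity by optical density at 650 nm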; details: E. coli DRC39 acrAB, higher = more signal, called active from +8 up or from −8 down
# [16] = growth of efflux-deficient E. coli DRC39 – strain DRC39, OD650, 48 h, E. coli filamentation inducers, primary screen (AID 1179);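 also: screen aims at cell division blockers that make cells filament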; details: E. coli DRC39 delta-acrAB growth, higher = more signal, called active from +8 up or from −8 down
# [17] = viability profiling in RPMI8226 myeloma cells – cell-based, resazurin fluorescence, basal, 24 h, PK04 Diversity Set, profiling panel (AID 1180); details: higher = more signal;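 also: RPMI8826 multiple myeloma cell line at 5000 cells per well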
# [18] = molecular target: E3 ubiquitin-protein ligase XIAP (Homo sapiens) (UniProt P98170); test: small molecules binding XIAP protein – biophysical, small-molecule microarray, fluorescence 635 nm, primary screen (AID 1181); details: higher = more signal;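 also: score merges 667 nm emission and signal to noise over triplicate slides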
# Sequence of E3 ubiquitin-protein ligase XIAP (Homo sapiens) (P98170 whole entry, looked up, the tested form may be a part): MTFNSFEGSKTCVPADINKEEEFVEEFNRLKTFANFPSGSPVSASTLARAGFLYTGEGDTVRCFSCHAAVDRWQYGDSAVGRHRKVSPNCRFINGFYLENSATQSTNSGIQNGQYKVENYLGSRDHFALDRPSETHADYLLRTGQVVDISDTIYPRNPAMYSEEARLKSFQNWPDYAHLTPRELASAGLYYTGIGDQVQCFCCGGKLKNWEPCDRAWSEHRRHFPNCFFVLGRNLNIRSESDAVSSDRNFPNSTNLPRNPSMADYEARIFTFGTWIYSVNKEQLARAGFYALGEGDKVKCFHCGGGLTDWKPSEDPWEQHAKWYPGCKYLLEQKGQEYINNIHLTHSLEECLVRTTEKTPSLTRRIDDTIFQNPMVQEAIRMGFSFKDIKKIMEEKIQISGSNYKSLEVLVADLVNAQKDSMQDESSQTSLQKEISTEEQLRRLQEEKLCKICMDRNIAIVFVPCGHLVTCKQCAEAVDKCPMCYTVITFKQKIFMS
# [19] = system: XIP peptide (Xip251-270) binding; test: XIP fragment 251-270 binding compounds – biochemical, small-molecule microarray, fluorescence 635/667 nm, 0.1 µg/mL protein, primary screen (AID 1182); details: fluorescent protein binding, 635 nm, higher = more signal, called active from +8 up or from −8 down
# XIP peptide (Xip251-270) = test: compounds binding XIP fragment 251-270 – biochemical, small-molecule microarray, fluorescence 635/667 nm, 0.5 µg/mL protein, primary screen (AID 1183); details: fluorescence 635 nm, higher = more signal
Compound,z-score [1],z-score [2],z-score [3],z-score [4],z-score [5],z-score [6],z-score [7],z-score [8],z-score [9],z-score [10],z-score [11],z-score [12],composite z-score [13],z-score [14],z-score [15],z-score [16],z-score [17],composite z-score [18],composite z-score [19],composite z-score (XIP peptide (Xip251-270))
C=CCC(OC(C)=O)[C@@H]1[C@@H](N(Cc2cc3ccccc3o2)C(=O)c2ccc(-c3ccccc3)cc2)c2cc(OCCCO)ccc2N1C(=O)c1ccc(-c2ccccc2)cc1 (stereo not given in full),0.893,0.249,0.402,-0.777,3.06,0.604 (inactive),-0.557,0.511,1.15 (inactive),0.634,0.18 (inactive),1.28 (inactive),0.192 (inactive),0.975 (inactive),1.47 (inactive),1.07 (inactive),0.996,-0.102,-0.547 (inactive),-0.599
C=CCN1C(=O)[C@@]2(O[C@@H](CCO)[C@H]([Si](C)(C)c3ccc(OC)cc3)[C@H]2C)c2cc(N3C(=O)c4cccc5cccc3c45)ccc21,-1.3,-4.72,-2.92,-4.4,-2.34,2.26 (inactive),-1.01,-2.09,-4.58 (inactive),-6.14,0.275 (inactive),-8.59 (active),0.901 (inactive),5.51 (inactive),2.57 (inactive),2.05 (inactive),-6.03,0.0411,0.777 (inactive),0.714
CO[C@H]1O[C@H](CO)[C@@H](OC(=O)Nc2ccccc2)[C@H](OC(=O)Nc2ccccc2-c2ccccc2)[C@H]1OC(=O)Nc1ccccc1-c1ccccc1,1.59,-4.94,-3.51,-4.34,-1.05,3.65 (inactive),-1.17,-1.64,-6.11 (inactive),-4.93,-2.12 (inactive),-6.52 (inactive),-0.551 (inactive),0.145 (inactive),0.218 (inactive),-0.414 (inactive),-5.34,0.113,1.32 (inactive),0.896
CO[C@H]1O[C@H](CO)[C@@H](OC(=O)Nc2ccccc2)[C@H](OC(=O)Nc2ccccc2-c2ccccc2)[C@@H]1OC(=O)Nc1ccccc1-c1ccccc1,0.195,-1.35,-1.09,-1.33,-0.629,2.01 (inactive),-0.947,0.15,-2.22 (inactive),-0.342,-0.954 (inactive),-1.15 (inactive),-1.33 (inactive),2.16 (inactive),-0.233 (inactive),-0.3 (inactive),-0.447,-0.0988,1.7 (inactive),0.868
C[C@@H](OCc1ccccc1)C1NC(=O)[C@@]23C(=O)N[C@@H](Cc4ccccc4)C2[C@H](C)[C@@]2(C)O[C@H]2C3/C=C/C/C=C\CNC(=O)[C@@H]2CCCN2C1=O (stereo not given in full),0.812,0.11,-1.11,-0.722,2.87,0.566 (inactive),0.0782,1.19,1.46 (inactive),0.432,-1.9 (inactive),0.556 (inactive),-0.0867 (inactive),-0.421 (inactive),2.53 (inactive),1.66 (inactive),0.685,0.176,0.187 (inactive),-1.05
CC(C)C[C@@H]1NC(=O)[C@H]2C[C@@H](C(=O)NCCCC[N+](C)(C)C)[C@@H](c3cccc(OCCO)c3)N2C1=O,0.753,-0.131,0.0808,-0.583,1.22,1.37 (inactive),-0.173,0.0969,-0.474 (inactive),0.417,-0.553 (inactive),0.932 (inactive),-30.9 (active),-0.915 (inactive),0.709 (inactive),0.569 (inactive),0.33,-0.0476,1.85 (inactive),0.705
COc1ccc([Si](C)(C)[C@@H]2[C@@H](CCn3cc([C@H](O)c4ccccc4)nn3)O[C@]3(C(=O)N(C)c4c(Br)cc(C)cc43)[C@H]2C)cc1,1.49,-4.5,-2.72,-4.42,-1.11,2.39 (inactive),-1.06,-1.2,-2.49 (inactive),-3.66,-1.39 (inactive),-8.35 (active),-0.973 (inactive),-2.42 (inactive),2.5 (inactive),2.83 (inactive),-6.23,0.382,0.512 (inactive),0.202
[N-]=[N+]=NCc1ccccc1C[C@]1(C(=O)NCc2ccccc2)N=C(c2ccc(OCCCO)cc2)O[C@H]1c1ccccc1,0.457,-2.82,-2.07,-2.78,0.671,0.371 (inactive),-0.819,-1.6,0.225 (inactive),0.643,2.86 (inactive),-0.295 (inactive),2.37 (inactive),4.01 (inactive),3.49 (inactive),1.24 (inactive),-0.29,0.191,0.279 (inactive),-0.172
